Experiment [1] is described as follows: small molecules captured by biotinylated probe aFSTL3 – biochemical, small-molecule microarray, fluorescence 635/667, stem cell growth factor project, primary screen (AID 1064).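 Also: measures binding of the biotinylated anti-FSTL3 antibody to printed compounds.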 To be noted: higher = more signal.
The nature of experiment [2]: binders from COS7 lysate, DM2A8 probe, primary screen, torsin A project, cell lysate, small-molecule microarray, fluorescence 635/667 (AID 1065). Particulars: higher = more signal, COS7 lysate expressing mutant human TOR1A.
Experiment [3] is described as follows: small molecules captured by biotinylated probe aFGF2 – biochemical, small-molecule microarray, fluorescence 635/667, stem cell growth factor project, primary screen (AID 1067).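 Also: measures binding of biotinylated aFGF2 protein to printed compounds on slides; z-score merges feature fluorescence and signal-to-noise across triplicate slides.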 Particulars: higher = more signal.
Experiment [4] in a line: small molecules captured by biotinylated probe aFGF10 – biochemical, small-molecule microarray, fluorescence 635/667, stem cell growth factor project, primary screen (AID 1071).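 Also: score merges 667 nm spot intensity and signal to noise from triplicate slides.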 Particulars: higher = more signal.
Experiment [5] has as its target Neurogenic locus notch homolog protein 2 (Homo sapiens) (UniProt Q04721). In words: small molecules binding Notch2 protein – biochemical, small-molecule microarray, 635 nm fluorescence, stem cell growth factors, primary screen (AID 1073). Particulars: higher = more signal.
For experiment [6], the target named is Pro-neuregulin-1, membrane-bound isoform (Homo sapiens) (UniProt Q02297). Nature of the experiment: small molecules binding neuregulin-1 protein – biochemical, small-molecule microarray, fluorescence 635/667, psychiatric disease protein project, primary screen (AID 1075).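 Also: score combines 667 nm spot fluorescence with signal to noise.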 Particulars: NRG1 binding, 635 nm fluorescence, higher = more signal.
Experiment [7] has as its system Neuregulin-1 EGF-like domain. In words: small molecules binding NRG1 EGF domain – biochemical, small-molecule microarray, 635 nm fluorescence, primary screen (AID 1081).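 Also: binding of the protein to compounds printed on small-molecule microarray slides.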 Particulars: higher = more signal.
Experiment [8] in a line: FRG1 expression reporter modulators in myotubes – cell-based, C2C12 myotubes, firefly/Renilla luciferase, luminescence, FRG1 inhibition for FSHD, primary screen (AID 1084). Particulars: FRG1 promoter luciferase, higher = more signal, called active from +8 up or from −8 down.
Experiment [9] in a line: small molecules captured by biotinylated probe aFST – biochemical, small-molecule microarray, fluorescence 635/667, stem cell growth factor project, primary screen (AID 1086).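 Also: score merges 667 nm fluorescence with signal-to-noise of each printed compound spot.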 To be noted: higher = more signal.
Experiment [10] in a line: binders of probe aHhip on microarray, primary screen, stem cell growth factor project, biochemical, small-molecule microarray, fluorescence 635/667 (AID 1087).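 Also: score merges spot fluorescence at 667nm with spot signal to noise ratio.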 Particulars: higher = more signal.

Each structure is given as a SMILES string. Active and inactive are the calls of the source.

Pro-neuregulin-1, membrane-bound isoform (Homo sapiens), sequence (Q02297 whole entry, looked up, the tested form may be a part, canonical isoform): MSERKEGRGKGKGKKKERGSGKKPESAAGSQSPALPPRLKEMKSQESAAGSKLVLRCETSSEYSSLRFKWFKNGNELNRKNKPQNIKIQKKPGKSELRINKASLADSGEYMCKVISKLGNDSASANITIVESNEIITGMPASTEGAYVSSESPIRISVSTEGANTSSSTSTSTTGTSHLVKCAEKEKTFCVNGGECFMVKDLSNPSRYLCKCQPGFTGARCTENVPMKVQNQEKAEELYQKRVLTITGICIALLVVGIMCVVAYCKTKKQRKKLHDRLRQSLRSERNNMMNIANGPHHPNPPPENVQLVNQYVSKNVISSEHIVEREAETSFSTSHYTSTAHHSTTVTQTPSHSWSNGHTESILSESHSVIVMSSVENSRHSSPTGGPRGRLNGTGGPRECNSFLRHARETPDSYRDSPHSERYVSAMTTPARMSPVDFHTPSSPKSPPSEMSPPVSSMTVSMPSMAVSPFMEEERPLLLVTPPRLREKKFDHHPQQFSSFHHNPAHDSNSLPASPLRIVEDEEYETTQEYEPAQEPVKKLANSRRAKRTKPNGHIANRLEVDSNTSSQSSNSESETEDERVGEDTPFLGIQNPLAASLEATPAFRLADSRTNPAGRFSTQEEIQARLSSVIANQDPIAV
Neurogenic locus notch homolog protein 2 (Homo sapiens), sequence (Q04721 whole entry, looked up, canonical isoform): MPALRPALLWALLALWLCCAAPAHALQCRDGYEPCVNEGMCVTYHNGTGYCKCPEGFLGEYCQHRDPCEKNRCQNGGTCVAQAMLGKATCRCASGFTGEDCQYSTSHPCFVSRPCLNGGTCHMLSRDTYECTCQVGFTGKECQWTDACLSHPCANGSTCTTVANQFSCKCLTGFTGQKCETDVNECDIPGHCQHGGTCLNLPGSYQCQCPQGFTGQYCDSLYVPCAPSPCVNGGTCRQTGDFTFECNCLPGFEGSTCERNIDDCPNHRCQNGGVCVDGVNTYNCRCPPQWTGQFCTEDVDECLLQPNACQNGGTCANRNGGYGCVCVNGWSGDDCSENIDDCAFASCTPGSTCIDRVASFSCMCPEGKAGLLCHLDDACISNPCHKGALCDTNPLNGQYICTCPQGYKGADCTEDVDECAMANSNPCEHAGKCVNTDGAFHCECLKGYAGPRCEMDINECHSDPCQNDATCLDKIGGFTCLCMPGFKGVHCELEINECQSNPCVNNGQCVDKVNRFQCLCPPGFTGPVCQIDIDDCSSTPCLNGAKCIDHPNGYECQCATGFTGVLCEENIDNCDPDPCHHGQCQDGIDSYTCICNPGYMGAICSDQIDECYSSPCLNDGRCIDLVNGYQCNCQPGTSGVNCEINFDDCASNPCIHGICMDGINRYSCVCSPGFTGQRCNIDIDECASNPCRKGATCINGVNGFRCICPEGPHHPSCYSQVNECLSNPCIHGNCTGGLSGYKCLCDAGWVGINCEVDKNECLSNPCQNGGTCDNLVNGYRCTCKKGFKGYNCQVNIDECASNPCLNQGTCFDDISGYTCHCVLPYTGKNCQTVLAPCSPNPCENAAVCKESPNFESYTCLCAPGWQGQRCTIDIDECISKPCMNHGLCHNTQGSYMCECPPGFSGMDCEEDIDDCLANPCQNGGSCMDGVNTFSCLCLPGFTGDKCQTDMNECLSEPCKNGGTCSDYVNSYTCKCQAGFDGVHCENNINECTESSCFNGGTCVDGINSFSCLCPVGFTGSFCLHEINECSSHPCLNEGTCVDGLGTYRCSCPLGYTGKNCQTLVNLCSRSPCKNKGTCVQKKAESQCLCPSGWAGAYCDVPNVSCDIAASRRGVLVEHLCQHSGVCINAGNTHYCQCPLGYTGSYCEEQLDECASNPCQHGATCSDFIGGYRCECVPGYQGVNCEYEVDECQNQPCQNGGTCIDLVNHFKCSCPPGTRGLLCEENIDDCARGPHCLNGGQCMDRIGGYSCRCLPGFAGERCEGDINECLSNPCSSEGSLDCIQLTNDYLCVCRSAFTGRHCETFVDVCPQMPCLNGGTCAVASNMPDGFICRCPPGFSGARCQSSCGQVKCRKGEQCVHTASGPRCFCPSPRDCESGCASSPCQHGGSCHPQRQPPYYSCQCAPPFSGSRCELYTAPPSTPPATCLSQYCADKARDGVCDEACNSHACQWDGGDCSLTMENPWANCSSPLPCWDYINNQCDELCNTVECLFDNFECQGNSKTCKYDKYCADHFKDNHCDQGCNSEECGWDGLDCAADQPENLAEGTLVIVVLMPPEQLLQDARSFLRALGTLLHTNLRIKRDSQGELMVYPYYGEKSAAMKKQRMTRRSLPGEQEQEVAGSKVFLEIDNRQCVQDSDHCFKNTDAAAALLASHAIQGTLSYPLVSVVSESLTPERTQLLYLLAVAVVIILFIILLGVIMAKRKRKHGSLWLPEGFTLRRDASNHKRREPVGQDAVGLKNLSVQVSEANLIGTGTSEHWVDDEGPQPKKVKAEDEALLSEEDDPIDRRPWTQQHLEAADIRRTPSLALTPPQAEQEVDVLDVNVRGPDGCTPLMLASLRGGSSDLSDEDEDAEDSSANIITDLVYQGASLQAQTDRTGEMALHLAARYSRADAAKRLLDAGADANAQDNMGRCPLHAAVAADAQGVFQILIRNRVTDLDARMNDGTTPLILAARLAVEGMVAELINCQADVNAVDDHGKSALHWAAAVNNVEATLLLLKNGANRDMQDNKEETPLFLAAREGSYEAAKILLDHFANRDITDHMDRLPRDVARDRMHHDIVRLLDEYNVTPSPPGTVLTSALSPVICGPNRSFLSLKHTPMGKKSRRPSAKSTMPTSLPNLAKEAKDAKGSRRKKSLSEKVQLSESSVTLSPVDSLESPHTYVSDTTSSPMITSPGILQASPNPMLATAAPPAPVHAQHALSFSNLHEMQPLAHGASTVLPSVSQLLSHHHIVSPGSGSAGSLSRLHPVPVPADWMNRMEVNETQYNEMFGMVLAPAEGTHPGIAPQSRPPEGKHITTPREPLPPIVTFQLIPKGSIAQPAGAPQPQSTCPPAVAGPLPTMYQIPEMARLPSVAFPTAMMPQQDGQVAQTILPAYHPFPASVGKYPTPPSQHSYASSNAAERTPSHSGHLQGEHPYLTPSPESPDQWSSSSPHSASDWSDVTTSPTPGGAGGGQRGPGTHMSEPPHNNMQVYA

As for `CC(C)N1C(=O)c2ccccc2[C@@H](C(=O)NCCN2CCOCC2)[C@@H]1c1ccc(CO)cc1`, the composite z-score in experiment [1] was 0.197; in experiment [2], -0.831; in experiment [3], -0.22; in [4], -1.54; in experiment [5], -1.61; in experiment [6], 1.12. Besides, the composite z-score in [7] is 1.28; in experiment [9] it was -0.727; in experiment [10], -0.284. Also, the z-score in experiment [8] is -0.571 (inactive).

On to `O=C(Cc1ccccc1)[C@H]1C2C=CCCC(c3ccccc3)=C2CN1Cc1ccccc1` (stereo not given in full), for which the composite z-score was -0.138 in [1]; 1.24 in experiment [2]; -0.085 in experiment [3]; 0.0623 in [4]; -0.0515 in [5]; -0.473 in [6]. Moreover, the composite z-score in [7] was -0.122; in experiment [9], -0.205; in experiment [10] it was 0.0722. Further, the z-score in experiment [8] was -1.2 (inactive).

On to `CCOC(=O)C[C@H]1[C@H](OC(=O)c2cc3ccccc3oc2=O)[C@@H](NC(=O)CC(C)C)c2cc(OCCCO)ccc2N1C(=O)c1ccc2ccccc2n1`, for which the composite z-score in experiment [1] is -0.444; in experiment [2] it was 0.304; in [3], -0.132; in experiment [4], 0.945; in experiment [5] it was 1.09; in [6] it was 0.594. The composite z-score in experiment [7] is 1.1; in experiment [9] it was 0.252; in experiment [10], -0.199. In addition, the z-score in [8] was 0.159 (inactive).

For the compound `CCCCCCCCCCC(O)C1C=CC2C(=O)N(c3ccccc3)C(=O)C2N1Nc1ccc(C#N)cc1` (stereo not given), the composite z-score in experiment [1] is 0.356; in experiment [2], 0.179; in [3], -0.0262; in [4] it was 0.696; in experiment [5], 1.18; in experiment [6], 1.73. For the same compound, the composite z-score in [7] came out at 0.98; in [9] it was 0.647; in experiment [10] it was 0.0626. The z-score in experiment [8] is 1.05 (inactive).

As for `CCOC(=O)C[C@H]1[C@H](OC(=O)c2cc3ccccc3oc2=O)[C@@H](NC(=O)c2ccc3ccccc3n2)c2cc(OCCCO)ccc2N1C(=O)Cc1ccc(OC)cc1`, the composite z-score was -0.446 in experiment [1]; 0.522 in experiment [2]; -0.0107 in [3]; 0.302 in [4]; 0.958 in experiment [5]; 1.03 in [6]. Moreover, the composite z-score is 0.946 in [7], 0.24 in [9] and -0.201 in [10]. Besides, the z-score in [8] was 0.547 (inactive).

On to `COc1cc(OC)c(C(O)C2C=CC3C(=O)N(Cc4ccccc4)C(=O)C3N2n2cnnc2)cc1Br` (stereo not given), for which the composite z-score is -0.245 in [1]; 2.19 in experiment [2]; -0.0131 in experiment [3]; 0.919 in [4]; 0.36 in experiment [5]; 1.32 in experiment [6]. Besides, the composite z-score was 1.12 in [7], 1.35 in [9] and -0.0645 in experiment [10]. Also, in experiment [8], the z-score is 0.569 (inactive).

As to `O=C1OCCC/C=C\[C@H]2OC34C=CCN(c5ccc6ccccc6c5)C(=O)[C@H]3N(CCO)C(=O)[C@@H]4C12` (stereo not given in full), the composite z-score in [1] is 0.24; in experiment [2] it was -0.514; in [3], -0.159; in experiment [4], -0.818; in experiment [5] it was -1.23; in experiment [6], 1.6. For the same compound, the results for the composite z-score in experiment [7], in experiment [9] and in experiment [10] were 1.04, -0.667 and -0.423, respectively. Also, the z-score in experiment [8] is 0.751 (inactive).

Take `COCCOC(=O)N1C(=O)[C@@]2(c3cc(C#CC4(O)CCCCCC4)ccc31)[C@H](C(=O)N1CCc3cc(OC)c(OC)cc3C1)[C@H]1C(=O)O[C@H](c3ccccc3)[C@H](c3ccccc3)N1[C@@H]2c1ccc(OCCO)cc1`: the composite z-score in experiment [1] was -0.409; in experiment [2] it was 0.502; in experiment [3], 0.0088; in experiment [4] it was 0.467; in [5], 1.24; in experiment [6], 0.675. Besides, the composite z-score in experiment [7] was 1.18; in experiment [9], 0.198; in experiment [10], -0.0994. Further, the z-score in experiment [8] was 1 (inactive).

Take `Cc1ccc(S[C@]2(C(=O)NC(C)C)CC(=O)N(Cc3cc(C(F)(F)F)cc(C(F)(F)F)c3)[C@@H]2c2ccc(CO)cc2)cc1`: the composite z-score in experiment [1] was 0.0795; in experiment [2], -0.662; in experiment [3], -0.145; in [4], -0.898; in [5], -1.08; in experiment [6] it was 0.624. The composite z-score was 0.644 in experiment [7], -0.803 in experiment [9] and -0.236 in experiment [10]. Also, the z-score in experiment [8] is 0.237 (inactive).

For the compound `CC(C)N1CC=CC23O[C@@H]4C=CCCOC(=O)C4[C@H]2C(=O)N(CCCO)[C@@H]3C1=O` (stereo not given in full), the composite z-score in [1] is -0.339; in [2] it was -0.0962; in experiment [3], -0.12; in experiment [4], -0.458; in [5], -0.693; in experiment [6] it was -0.491. Moreover, the composite z-score in [7] turned out to be 0.059; in experiment [9], 0.002; in experiment [10], 0.0505. Besides, the z-score in experiment [8] was -0.395 (inactive).

As for `CCOC(=O)[C@@H]1CCCCN1C(=O)C(=O)OC`, the composite z-score in experiment [1] is 0.0188; in experiment [2], 0.188; in experiment [3], -0.0593; in experiment [4], 0.453; in experiment [5], 0.0842; in [6], -0.0734. Further, the composite z-score in [7] was 0.33; in [9], 0.115; in experiment [10] it was -0.342. Moreover, the z-score in experiment [8] is 0.148 (inactive).

Take `CC[C@@H]1C=C(C(=O)O)[C@H](c2ccccc2)N1S(=O)(=O)c1ccc(C)cc1`: the composite z-score in experiment [1] turned out to be 0.262; in experiment [2] it was 0.577; in experiment [3] it was 0.0663; in [4], 0.829; in [5] it was 1.53; in [6] it was 1.19. Moreover, the results for the composite z-score in experiment [7], in experiment [9] and in experiment [10] were 1.38, 0.635 and -0.0296, respectively. Also, the z-score in [8] is -1.24 (inactive).

The record behind these values is PubChem BioAssay.
